Assay results: PubChem BioAssay (NCI)
This is part of a sample that, as a whole, favours compounds with a hit. Of some 79,000 tested, about 15% had one in any assay. Calls of active or inactive are those of the source. Rule as the data show it: active = growth inhibition above about 70%; inactive = the rest.

Columns and labels:
[1] = NCI Yeast Anticancer Drug Screen. Data for the rad52 strain (AID 147);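 also: 0% = growth of vehicle-treated control cultures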; details: S. cerevisiae rad52 mutant growth inhibition, hits give high values
Method in brief: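 Here a repair-compromised yeast strain receives each compound; its growth is then quantified and normalised to vehicle-only controls.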

[2] = NCI Yeast Anticancer Drug Screen. Data for the wt1 strain (AID 149);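 also: 0% = growth of vehicle-treated wt1 cultures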; details: S. cerevisiae wt1 strain (SPY 50644) growth inhibition, hits give high values
Method in brief: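 Readout: yeast growth inhibition, normalised to vehicle controls, in the wt1 strain exposed to test compounds.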

[3] = NCI Yeast Anticancer Drug Screen. Data for the rad50EPP+ strain (AID 151);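 also: 0% = growth of vehicle-treated control cultures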; details: S. cerevisiae rad50 mutant strain, hits give high values
Method in brief: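 Read-out is yeast growth inhibition relative to vehicle; cells used were the rad50EPP+ strain.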

[4] = NCI Yeast Anticancer Drug Screen. Data for the mgt1 strain (AID 153); details: S. cerevisiae mgt1 mutant growth inhibition, hits give high values
Method in brief: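 Measured: inhibition of mgt1 yeast growth by compound, normalized to vehicle-treated cultures.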

[5] = NCI Yeast Anticancer Drug Screen. Data for the rad50 strain (AID 155);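 also: 0% = growth of vehicle-only cultures of the same strain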; details: S. cerevisiae rad50 strain growth inhibition, hits give high values
Method in brief: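 Compounds were tested on a yeast strain with an engineered DNA damage repair alteration; the reported value is growth inhibition normalised to vehicle treatment.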

[6] = NCI Yeast Anticancer Drug Screen. Data for the mec2-1 strain (AID 157); details: S. cerevisiae mec2-1 strain, hits give high values
Method in brief: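 Using mec2-1 yeast: add compound, measure growth, express inhibition versus vehicle-treated cultures.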

[7] = NCI Yeast Anticancer Drug Screen. Data for the rad14 strain (AID 159);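 also: 0% = growth of vehicle-treated control cultures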; details: S. cerevisiae rad14 strain growth inhibition, hits give high values
Method in brief: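 Compound-treated yeast with a defined DNA-repair lesion; growth inhibition normalised to vehicle-treated cultures.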

[8] = NCI Yeast Anticancer Drug Screen. Data for the sgs1 mgt1 strain (AID 161);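 also: 0% = growth of cultures given vehicle only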; details: S. cerevisiae sgs1 mgt1 strain, hits give high values
Method in brief: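 Yeast cells carrying a defined DNA-repair defect were exposed to test compounds. Growth inhibition was measured relative to vehicle-treated controls.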

[9] = NCI Yeast Anticancer Drug Screen. Data for the CLN2oe strain (AID 163);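 also: 0% = growth of vehicle-only control cultures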; details: S. cerevisiae CLN2oe strain, hits give high values
Method in brief: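 Whole-cell yeast growth assay. A strain engineered for altered cell-cycle control received compound, and inhibition relative to vehicle-treated cultures was recorded.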

[10] = NCI Yeast Anticancer Drug Screen. Data for the cln2 rad14 strain (AID 165);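 also: 0% = growth equal to vehicle treated cultures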; details: S. cerevisiae cln2 rad14 strain, hits give high values
Method in brief: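 Yeast strain cln2 rad14, bearing defects in cell cycle control and DNA repair, serves as the test system; values reflect growth inhibition compared with vehicle.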

[11] = NCI Yeast Anticancer Drug Screen. Data for the bub3 strain (AID 167); details: S. cerevisiae bub3 mutant strain, hits give high values
Method in brief: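 Growth of a checkpoint-deficient yeast mutant is measured after compound exposure. Values represent inhibition relative to vehicle.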

[12] = NCI Yeast Anticancer Drug Screen. Data for the wt2 strain (AID 169);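 also: 0% = growth of vehicle-treated yeast cultures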; details: S. cerevisiae wt2 strain growth inhibition, hits give high values
Method in brief: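 Treated yeast vs. vehicle-treated yeast: growth inhibition determined.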

[13] = NCI Yeast Anticancer Drug Screen. Data for the mlh1 strain (AID 171);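 also: 0% = growth of vehicle-treated control cultures of the same strain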; details: S. cerevisiae mlh1 strain growth inhibition, hits give high values
Method in brief: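 A yeast strain with a defined genetic lesion serves as the test organism. Cultures receive compound or vehicle, and growth is measured.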

[14] = NCI Yeast Anticancer Drug Screen. Data for the sgs1 strain (AID 173);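 also: 0% = growth of vehicle-only control cultures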; details: S. cerevisiae sgs1 mutant, hits give high values
Method in brief: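 A genetically defined yeast mutant is incubated with the test compound, and its growth is compared to that of the same strain given vehicle.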

[15] = NCI Yeast Anticancer Drug Screen. Data for the mlh1 rad18 strain (AID 175); details: S. cerevisiae mlh1 rad18 strain growth inhibition, hits give high values
Method in brief: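 Steps: expose repair-defective yeast to compound; measure growth; express inhibition against vehicle-treated controls.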

[16] = NCI Yeast Anticancer Drug Screen. Data for the rad18 strain (AID 177); details: S. cerevisiae rad18 mutant growth inhibition, hits give high values
Method in brief: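 Measured value is growth inhibition of a yeast strain bearing a DNA repair alteration, referenced to vehicle-treated cells.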

[17] = at 5.0 µM (retest, dose inferred, filed as 0.5)
[18] = at 50.0 µM (retest, dose inferred, filed as 5.0)

Measured: growth inhibition

OC1(C#CI)CCCCC1
active: [1]; at 11.0 µM 96% | [1]; at 33.0 µM 98% | [1]; at 100.0 µM 99% | [2]; at 11.0 µM 96% | [2]; at 33.0 µM 99% | [2]; at 100.0 µM 99% | [3]; at 11.0 µM 96% | [3]; at 33.0 µM 99% | [3]; at 100.0 µM 99% | [4]; at 11.0 µM 88% | [4]; at 33.0 µM 99% | [4]; at 100.0 µM 99% | [5]; at 11.0 µM 98% | [5]; at 33.0 µM 99% | [5]; [18] 97% | [5]; at 50.0 µM 99.7% | [5]; at 100.0 µM 99% | [6]; at 11.0 µM 89% | [6]; at 33.0 µM 99% | [6]; [18] 98% | [6]; at 50.0 µM 99.5% | [6]; at 100.0 µM 100% | [7]; at 11.0 µM 98% | [7]; at 33.0 µM 99% | [7]; at 100.0 µM 100% | [8]; [18] 97% | [8]; at 50.0 µM 98.6% | [9]; at 11.0 µM 82% | [9]; at 33.0 µM 99% | [9]; at 100.0 µM 99% | [10]; [18] 98% | [10]; at 50.0 µM 99.2% | [11]; at 11.0 µM 97% | [11]; at 33.0 µM 99% | [11]; [18] 97% | [11]; at 50.0 µM 99.3% | [11]; at 100.0 µM 99% | [12]; at 11.0 µM 98% | [12]; at 33.0 µM 99% | [12]; at 100.0 µM 100% | [13]; at 11.0 µM 96% | [13]; at 33.0 µM 99% | [13]; at 100.0 µM 99% | [14]; at 11.0 µM 96% | [14]; at 33.0 µM 99% | [14]; at 100.0 µM 99% | [15]; [18] 97% | [15]; at 50.0 µM 99.1% | [16]; at 11.0 µM 96% | [16]; at 33.0 µM 99% | [16]; at 100.0 µM 99%
inactive: [1]; at 1.2 µM 1% | [1]; at 3.7 µM 43% | [2]; at 1.2 µM -4% | [2]; at 3.7 µM 38% | [3]; at 1.2 µM -16% | [3]; at 3.7 µM 40% | [4]; at 1.2 µM -7% | [4]; at 3.7 µM -3% | [5]; at 1.2 µM -6% | [5]; at 3.7 µM 58% | [5]; [17] 67% | [6]; at 1.2 µM -4% | [6]; at 3.7 µM 6% | [6]; [17] -18% | [7]; at 1.2 µM -2% | [7]; at 3.7 µM 32% | [8]; [17] -20% | [9]; at 1.2 µM -11% | [9]; at 3.7 µM -5% | [10]; [17] -28% | [11]; at 1.2 µM -19% | [11]; at 3.7 µM 12% | [11]; [17] -35% | [12]; at 1.2 µM -7% | [12]; at 3.7 µM 28% | [13]; at 1.2 µM -14% | [13]; at 3.7 µM 17% | [14]; at 1.2 µM 1% | [14]; at 3.7 µM 37% | [15]; [17] -52% | [16]; at 1.2 µM 3% | [16]; at 3.7 µM 60%

CC(C)N(CCCNc1c2ccccc2nc2cccc([N+](=O)[O-])c12)C(C)C
inactive: [1]; at 1.2 µM 51% | [2]; at 1.2 µM 0% | [2]; at 3.7 µM 5% | [2]; at 11.0 µM 43% | [3]; at 1.2 µM 52% | [4]; at 1.2 µM -1% | [4]; at 3.7 µM 8% | [4]; at 11.0 µM 67% | [5]; at 1.2 µM 42% | [6]; at 1.2 µM 12%
active: [1]; at 3.7 µM 87% | [1]; at 11.0 µM 95% | [1]; at 33.0 µM 97% | [1]; at 100.0 µM 98% | [2]; at 33.0 µM 94% | [2]; at 100.0 µM 98% | [3]; at 3.7 µM 86% | [3]; at 11.0 µM 93% | [3]; at 33.0 µM 95% | [3]; at 100.0 µM 96% | [4]; at 33.0 µM 97% | [4]; at 100.0 µM 99% | [5]; at 3.7 µM 82% | [5]; [17] 86% | [5]; at 11.0 µM 92% | [5]; at 33.0 µM 94% | [5]; [18] 98% | [5]; at 50.0 µM 92.8% | [5]; at 100.0 µM 97% | [6]; at 3.7 µM 76%
